Data as given in ChEMBL document CHEMBL1961873, “Compounds: GSK PKIS; Assays: Nanosyn kinase panel” (2012).

Tests used:
[1] = system: Proto-oncogene tyrosine-protein kinase receptor Ret (Homo sapiens), P07949 [Y791F]; details: at 1 µM
[2] = molecular target: Macrophage-stimulating protein receptor (Homo sapiens) (UniProt Q04912); details: at 0.1 µM
[3] = molecular target: Macrophage-stimulating protein receptor (Homo sapiens) (UniProt Q04912); details: at 1 µM
[4] = molecular target: Proto-oncogene tyrosine-protein kinase ROS (Homo sapiens) (UniProt P08922); details: at 0.1 µM
[5] = molecular target: Proto-oncogene tyrosine-protein kinase ROS (Homo sapiens) (UniProt P08922); details: at 1 µM
[6] = molecular target: Proto-oncogene tyrosine-protein kinase Src (Homo sapiens) (UniProt P12931); details: at 0.1 µM
[7] = molecular target: Proto-oncogene tyrosine-protein kinase Src (Homo sapiens) (UniProt P12931); details: at 1 µM
[8] = molecular target: Tyrosine-protein kinase Srms (Homo sapiens) (UniProt Q9H3Y6); details: at 0.1 µM
[9] = molecular target: Tyrosine-protein kinase Srms (Homo sapiens) (UniProt Q9H3Y6); details: at 1 µM
[10] = molecular target: Tyrosine-protein kinase SYK (Homo sapiens) (UniProt P43405); details: at 0.1 µM
[11] = molecular target: Tyrosine-protein kinase SYK (Homo sapiens) (UniProt P43405); details: at 1 µM
[12] = molecular target: T1, Tyrosine-protein kinase Tec (Homo sapiens) (UniProt P42680); details: at 0.1 µM
T1 sequence (whole entry): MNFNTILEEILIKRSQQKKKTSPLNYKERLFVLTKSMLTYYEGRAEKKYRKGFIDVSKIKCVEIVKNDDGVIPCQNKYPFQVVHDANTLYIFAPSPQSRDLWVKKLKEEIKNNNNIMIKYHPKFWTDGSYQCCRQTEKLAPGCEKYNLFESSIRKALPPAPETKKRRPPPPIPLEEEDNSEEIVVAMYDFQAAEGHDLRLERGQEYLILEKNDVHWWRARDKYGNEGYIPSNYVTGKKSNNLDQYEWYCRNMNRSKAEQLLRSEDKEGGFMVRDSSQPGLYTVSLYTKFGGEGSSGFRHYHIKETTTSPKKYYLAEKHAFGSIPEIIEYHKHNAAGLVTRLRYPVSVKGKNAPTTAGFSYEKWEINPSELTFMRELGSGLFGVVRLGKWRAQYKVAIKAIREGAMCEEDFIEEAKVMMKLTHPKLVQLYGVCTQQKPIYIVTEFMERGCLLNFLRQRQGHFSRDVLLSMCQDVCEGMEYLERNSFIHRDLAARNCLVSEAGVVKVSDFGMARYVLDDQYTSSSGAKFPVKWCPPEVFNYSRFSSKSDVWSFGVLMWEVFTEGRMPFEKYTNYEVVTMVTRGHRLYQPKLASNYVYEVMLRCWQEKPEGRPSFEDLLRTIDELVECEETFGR

[13] = molecular target: T1, Tyrosine-protein kinase Tec (Homo sapiens); details: at 1 µM
[14] = molecular target: Angiopoietin-1 receptor (Homo sapiens) (UniProt Q02763); details: at 0.1 µM
[15] = molecular target: Angiopoietin-1 receptor (Homo sapiens) (UniProt Q02763); details: at 1 µM
[16] = molecular target: T2, Non-receptor tyrosine-protein kinase TNK1 (Homo sapiens) (UniProt Q13470); details: at 0.1 µM
T2 sequence (whole entry): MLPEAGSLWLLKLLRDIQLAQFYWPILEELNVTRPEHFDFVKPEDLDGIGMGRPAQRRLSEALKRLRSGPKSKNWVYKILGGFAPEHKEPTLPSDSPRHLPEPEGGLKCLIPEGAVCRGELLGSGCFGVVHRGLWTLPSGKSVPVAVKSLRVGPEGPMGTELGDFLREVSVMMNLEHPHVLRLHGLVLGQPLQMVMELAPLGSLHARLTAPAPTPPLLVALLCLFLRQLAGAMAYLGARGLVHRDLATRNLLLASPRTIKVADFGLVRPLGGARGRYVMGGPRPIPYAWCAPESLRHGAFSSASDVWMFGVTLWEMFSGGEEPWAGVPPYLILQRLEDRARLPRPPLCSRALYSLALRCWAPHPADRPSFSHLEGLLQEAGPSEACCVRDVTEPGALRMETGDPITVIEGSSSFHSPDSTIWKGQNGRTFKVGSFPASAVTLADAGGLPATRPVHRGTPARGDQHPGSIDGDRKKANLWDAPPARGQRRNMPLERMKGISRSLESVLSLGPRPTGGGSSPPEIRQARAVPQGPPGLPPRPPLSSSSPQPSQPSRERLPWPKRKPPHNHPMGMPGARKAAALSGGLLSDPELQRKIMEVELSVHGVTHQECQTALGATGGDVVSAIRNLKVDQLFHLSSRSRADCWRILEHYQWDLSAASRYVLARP

[17] = molecular target: T2, Non-receptor tyrosine-protein kinase TNK1 (Homo sapiens); details: at 1 µM
[18] = molecular target: Activated CDC42 kinase 1 (Homo sapiens) (UniProt Q07912); details: at 0.1 µM
[19] = molecular target: Activated CDC42 kinase 1 (Homo sapiens) (UniProt Q07912); details: at 1 µM
[20] = molecular target: High affinity nerve growth factor receptor (Homo sapiens) (UniProt P04629); details: at 0.1 µM;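 further: each value is a mean of replicate percent inhibition readings against TRKA kinase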
Chain of High affinity nerve growth factor receptor (Homo sapiens) (P04629 33-796 limits assumed): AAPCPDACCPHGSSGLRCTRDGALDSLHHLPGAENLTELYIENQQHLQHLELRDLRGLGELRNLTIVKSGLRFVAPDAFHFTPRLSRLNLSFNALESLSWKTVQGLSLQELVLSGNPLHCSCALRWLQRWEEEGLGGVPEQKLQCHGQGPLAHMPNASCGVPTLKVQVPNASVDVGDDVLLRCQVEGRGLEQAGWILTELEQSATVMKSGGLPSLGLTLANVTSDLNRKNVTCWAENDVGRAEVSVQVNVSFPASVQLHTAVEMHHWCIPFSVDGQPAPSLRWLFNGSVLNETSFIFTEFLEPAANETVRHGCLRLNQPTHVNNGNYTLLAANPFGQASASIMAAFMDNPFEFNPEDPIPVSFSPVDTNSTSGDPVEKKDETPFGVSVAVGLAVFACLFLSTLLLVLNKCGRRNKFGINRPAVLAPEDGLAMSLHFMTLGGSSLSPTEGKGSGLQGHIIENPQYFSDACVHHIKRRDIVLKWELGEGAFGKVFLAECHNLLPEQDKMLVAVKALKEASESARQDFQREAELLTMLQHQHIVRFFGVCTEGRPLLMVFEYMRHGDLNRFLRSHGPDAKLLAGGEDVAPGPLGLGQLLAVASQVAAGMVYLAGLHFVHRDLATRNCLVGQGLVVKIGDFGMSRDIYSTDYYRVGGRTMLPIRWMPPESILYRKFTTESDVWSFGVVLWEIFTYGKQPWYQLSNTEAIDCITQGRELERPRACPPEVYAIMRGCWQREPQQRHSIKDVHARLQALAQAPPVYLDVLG

Chain of Macrophage-stimulating protein receptor (Homo sapiens) (Q04912 25-304 limits assumed): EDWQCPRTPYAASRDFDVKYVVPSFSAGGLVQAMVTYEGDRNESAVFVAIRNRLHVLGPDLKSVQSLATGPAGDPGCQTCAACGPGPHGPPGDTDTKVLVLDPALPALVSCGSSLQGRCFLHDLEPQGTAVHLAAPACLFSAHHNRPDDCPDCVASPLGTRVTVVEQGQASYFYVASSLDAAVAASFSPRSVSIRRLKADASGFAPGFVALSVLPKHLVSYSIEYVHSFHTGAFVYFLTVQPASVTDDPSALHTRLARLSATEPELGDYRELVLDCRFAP
Chain of Macrophage-stimulating protein receptor (Homo sapiens) (Q04912 310-1400 limits assumed): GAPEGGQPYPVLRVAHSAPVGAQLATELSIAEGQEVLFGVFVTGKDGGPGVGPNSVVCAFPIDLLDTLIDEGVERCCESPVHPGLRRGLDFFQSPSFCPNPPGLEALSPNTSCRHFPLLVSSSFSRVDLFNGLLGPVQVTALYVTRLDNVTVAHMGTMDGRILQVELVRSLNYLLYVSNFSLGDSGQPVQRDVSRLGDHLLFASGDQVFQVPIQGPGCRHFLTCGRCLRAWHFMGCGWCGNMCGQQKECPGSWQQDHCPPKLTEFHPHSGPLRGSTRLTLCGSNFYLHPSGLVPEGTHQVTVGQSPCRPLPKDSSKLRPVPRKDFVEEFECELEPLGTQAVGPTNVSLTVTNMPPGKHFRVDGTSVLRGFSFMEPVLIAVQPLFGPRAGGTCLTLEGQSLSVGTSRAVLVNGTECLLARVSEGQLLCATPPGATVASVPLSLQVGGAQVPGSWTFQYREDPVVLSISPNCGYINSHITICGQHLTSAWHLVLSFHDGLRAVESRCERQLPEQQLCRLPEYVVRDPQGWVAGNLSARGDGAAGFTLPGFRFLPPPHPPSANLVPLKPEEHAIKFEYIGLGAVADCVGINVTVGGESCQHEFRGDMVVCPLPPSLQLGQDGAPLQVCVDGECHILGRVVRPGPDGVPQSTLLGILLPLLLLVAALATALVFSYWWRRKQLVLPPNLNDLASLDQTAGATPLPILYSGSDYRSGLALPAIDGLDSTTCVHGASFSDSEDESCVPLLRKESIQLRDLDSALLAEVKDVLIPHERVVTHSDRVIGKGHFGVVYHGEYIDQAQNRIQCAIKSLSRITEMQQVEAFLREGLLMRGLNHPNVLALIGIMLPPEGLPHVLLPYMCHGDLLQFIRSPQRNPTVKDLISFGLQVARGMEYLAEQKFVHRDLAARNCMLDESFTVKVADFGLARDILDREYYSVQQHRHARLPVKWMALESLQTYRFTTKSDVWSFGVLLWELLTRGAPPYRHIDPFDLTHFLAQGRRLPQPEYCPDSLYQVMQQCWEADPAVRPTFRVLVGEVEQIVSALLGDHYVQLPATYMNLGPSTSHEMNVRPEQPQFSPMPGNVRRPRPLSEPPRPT
Chain of Proto-oncogene tyrosine-protein kinase receptor Ret (Homo sapiens), P07949 [Y791F] (P07949 whole entry Y791F): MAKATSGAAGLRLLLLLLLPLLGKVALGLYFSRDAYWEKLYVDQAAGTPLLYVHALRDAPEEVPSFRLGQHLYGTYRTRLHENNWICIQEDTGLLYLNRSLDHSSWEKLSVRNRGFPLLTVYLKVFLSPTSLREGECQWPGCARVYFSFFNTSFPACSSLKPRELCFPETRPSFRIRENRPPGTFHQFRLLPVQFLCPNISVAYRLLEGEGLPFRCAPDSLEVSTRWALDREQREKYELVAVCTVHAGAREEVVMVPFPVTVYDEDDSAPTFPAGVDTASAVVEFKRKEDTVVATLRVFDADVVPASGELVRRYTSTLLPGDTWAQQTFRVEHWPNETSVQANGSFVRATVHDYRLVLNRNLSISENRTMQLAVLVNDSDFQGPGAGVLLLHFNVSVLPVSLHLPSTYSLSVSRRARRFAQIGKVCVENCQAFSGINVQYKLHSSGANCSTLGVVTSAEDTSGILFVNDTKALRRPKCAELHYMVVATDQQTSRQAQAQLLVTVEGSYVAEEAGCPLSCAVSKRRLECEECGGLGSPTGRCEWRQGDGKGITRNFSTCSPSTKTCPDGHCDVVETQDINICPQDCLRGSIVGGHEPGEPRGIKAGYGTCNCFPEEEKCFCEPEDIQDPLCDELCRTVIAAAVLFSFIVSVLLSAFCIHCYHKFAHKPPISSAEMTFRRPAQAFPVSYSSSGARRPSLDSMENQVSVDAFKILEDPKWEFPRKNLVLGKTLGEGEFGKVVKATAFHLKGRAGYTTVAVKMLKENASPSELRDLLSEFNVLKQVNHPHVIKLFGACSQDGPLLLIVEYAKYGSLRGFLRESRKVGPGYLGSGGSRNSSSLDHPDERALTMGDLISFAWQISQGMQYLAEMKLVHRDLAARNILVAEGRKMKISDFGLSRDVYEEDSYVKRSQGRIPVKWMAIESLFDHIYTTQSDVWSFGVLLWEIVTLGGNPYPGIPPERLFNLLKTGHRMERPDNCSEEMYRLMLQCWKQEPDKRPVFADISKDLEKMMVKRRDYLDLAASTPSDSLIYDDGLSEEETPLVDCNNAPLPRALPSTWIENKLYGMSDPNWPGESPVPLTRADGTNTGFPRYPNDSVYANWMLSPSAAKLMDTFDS
Chain of Angiopoietin-1 receptor (Homo sapiens) (Q02763 whole entry): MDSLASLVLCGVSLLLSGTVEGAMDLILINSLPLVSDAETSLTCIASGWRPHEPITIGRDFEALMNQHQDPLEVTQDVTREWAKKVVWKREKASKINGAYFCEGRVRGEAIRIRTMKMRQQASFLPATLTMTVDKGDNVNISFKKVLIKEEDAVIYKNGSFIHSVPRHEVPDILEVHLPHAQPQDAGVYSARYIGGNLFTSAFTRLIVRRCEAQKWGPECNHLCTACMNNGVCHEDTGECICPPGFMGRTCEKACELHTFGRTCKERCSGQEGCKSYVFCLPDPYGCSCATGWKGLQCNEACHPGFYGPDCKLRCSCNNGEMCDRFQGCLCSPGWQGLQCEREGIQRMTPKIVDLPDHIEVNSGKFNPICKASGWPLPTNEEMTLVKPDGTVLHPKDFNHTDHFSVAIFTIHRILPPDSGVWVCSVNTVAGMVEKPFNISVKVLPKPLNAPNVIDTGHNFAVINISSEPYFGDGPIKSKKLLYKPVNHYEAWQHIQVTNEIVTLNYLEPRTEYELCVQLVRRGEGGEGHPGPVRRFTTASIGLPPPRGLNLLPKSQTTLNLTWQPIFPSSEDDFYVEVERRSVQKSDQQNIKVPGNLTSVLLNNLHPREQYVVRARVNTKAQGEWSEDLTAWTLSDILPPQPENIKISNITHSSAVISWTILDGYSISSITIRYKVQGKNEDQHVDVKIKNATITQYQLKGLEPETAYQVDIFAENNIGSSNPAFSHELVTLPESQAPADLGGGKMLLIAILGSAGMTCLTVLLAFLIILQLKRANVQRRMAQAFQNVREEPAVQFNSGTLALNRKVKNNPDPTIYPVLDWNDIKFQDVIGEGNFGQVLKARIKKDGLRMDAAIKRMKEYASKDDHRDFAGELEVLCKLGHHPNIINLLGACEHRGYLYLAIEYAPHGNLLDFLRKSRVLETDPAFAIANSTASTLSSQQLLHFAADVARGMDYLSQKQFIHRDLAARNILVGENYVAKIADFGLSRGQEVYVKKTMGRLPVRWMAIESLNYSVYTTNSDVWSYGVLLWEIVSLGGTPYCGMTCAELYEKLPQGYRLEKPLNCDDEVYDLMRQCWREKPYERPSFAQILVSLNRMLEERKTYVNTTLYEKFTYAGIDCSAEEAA
Chain of Tyrosine-protein kinase Srms (Homo sapiens) (Q9H3Y6 whole entry): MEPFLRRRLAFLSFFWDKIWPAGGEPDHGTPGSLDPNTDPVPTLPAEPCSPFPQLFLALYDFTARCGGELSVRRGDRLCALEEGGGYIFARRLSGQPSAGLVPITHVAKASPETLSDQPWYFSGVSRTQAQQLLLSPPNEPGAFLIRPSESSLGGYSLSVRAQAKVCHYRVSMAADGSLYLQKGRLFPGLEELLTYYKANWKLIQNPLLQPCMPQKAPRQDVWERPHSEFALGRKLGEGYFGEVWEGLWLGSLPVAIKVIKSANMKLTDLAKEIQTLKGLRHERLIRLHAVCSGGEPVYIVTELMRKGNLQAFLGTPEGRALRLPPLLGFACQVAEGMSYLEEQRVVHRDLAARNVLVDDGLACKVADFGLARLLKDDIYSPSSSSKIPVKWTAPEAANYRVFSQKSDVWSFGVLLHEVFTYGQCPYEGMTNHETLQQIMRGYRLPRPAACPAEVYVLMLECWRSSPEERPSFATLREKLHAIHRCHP

SMILES	inhibition [1] [%]	inhibition [2] [%]	inhibition [3] [%]	inhibition [4] [%]	inhibition [5] [%]	inhibition [6] [%]	inhibition [7] [%]	inhibition [8] [%]	inhibition [9] [%]	inhibition [10] [%]	inhibition [11] [%]	inhibition [12] [%]	inhibition [13] [%]	inhibition [14] [%]	inhibition [15] [%]	inhibition [16] [%]	inhibition [17] [%]	inhibition [18] [%]	inhibition [19] [%]	inhibition [20] [%]
COc1ccc(-c2cc(-c3c[nH]nc3-c3ccccn3)ccn2)cc1	17.4	2.4	21.3	3.05	8.62	0.76	11.1	-2.06	0.71	-6.85	-0.69	4.44	5.59	2.18	2.66	4.34	11.9	1.58	3.35	1.86
Nc1ncc(-c2cccc(S(N)(=O)=O)c2)c2scc(-c3ccc(F)c(Cl)c3)c12	50.2	1.48	15.8	-0.54	6.78	19.6	57.1	-1.03	6.75	0.28	-4.44	25.8	75.2	2.99	11.1	6.81	36	5.03	36.6	1.33
COc1cc(Nc2nccc(Nc3ccc4c(C)n[nH]c4c3)n2)cc(OC)c1OC	82.4	6.16	34.4	40.6	70	68.4	92.1	4.33	12.6	-1.75	42.8	23.6	63.1	8.4	49.8	43	77.3	10.1	52.9	12.2
COc1cccc(-c2c[nH]c3c(N/N=C/c4ccncc4)ncnc23)c1	39.7	9.37	42.4	4.61	14.4	29.8	77.3	1.92	11.8	-4.09	4.79	3.87	16.5	4.98	27.5	10	41.7	1.63	15.3	6.49
CCN1CCC(CC(=O)Nc2n[nH]c3nnc(-c4cccc(F)c4F)cc23)CC1	6.9	-3.31	1.81	1.13	3.93	5.1	0.53	-0.09	0.68	-0.02	-2.27	0.83	2.99	1.5	10.3	1.03	4.94	0.46	1.64	-1.1
c1cc(-c2cnn3nc(N4CCOCC4)ccc23)nc(NC2CC2)n1	16.2	-1.82	1.76	5.66	23.7	10.1	8.4	0.68	-0.4	3.54	-2.21	5.06	8.36	0.4	5.76	4.07	17.8	1.19	0.94	4.16
Cc1ccc2c(-c3ccnc(Nc4ccccc4)n3)c(-c3ccc(F)cc3)nn2n1	50.7	0.11	3.58	2.77	5.97	15.3	63.2	1.58	9.73	-2.66	-4.62	10.6	38.1	3.44	17.5	3.52	14.2	1.74	7.9	9
COc1ccc2[nH]c3c4[nH]c5ccc(OC)cc5c4c4c(c3c2c1)C(=O)NC4=O	67.3	6.28	16.9	55.8	79.1	-1.01	20.4	3.34	15.6	-7.81	10.5	6.89	31	1.36	5	63.6	89	5.57	16	3.47
Clc1ccc(-c2nn3ncccc3c2-c2ccnc(Nc3ccccc3)n2)cc1	42.2	-2.2	4.63	4.17	9.1	6.5	39.3	1.99	5.97	-4.66	2.04	2.78	15.2	3.84	18.5	-6.06	11.2	0.77	4.09	3.46
CCn1c(-c2nonc2N)nc2cnc(Oc3cccc(NC(=O)c4ccc(N(C)C)cc4)c3)cc21	1.39	1.95	1.27	2.49	3.39	3.64	1.89	-0.5	6.2	-1.42	0.64	3.07	2.35	2.52	4.62	6.05	6.93	0.85	0.38	1.37
COc1ccc(-c2oc3ncnc(N)c3c2-c2ccc(NC(=O)Nc3cc(C(F)(F)F)ccc3F)cc2)cc1	94.7	4.83	21.8	32.7	81.2	43.1	91.1	1.78	8.83	-0.9	-8.92	5.43	14	79.3	86.1	21	85.3	4.09	9.81	71.1
N#Cc1c(NC(=O)c2ccc(F)cc2)sc2c1CCCC2	7.62	1.04	2.12	0.38	4.13	4.79	1.56	-1.11	-0.62	-2.1	-0.64	1.75	1.25	1.49	2.44	-1.86	2.53	0.23	0.89	0.08
COc1ccc2c(-c3ccnc(Nc4cccc(OC(F)(F)F)c4)n3)cnn2n1	11.9	2.53	9.83	11.1	46.5	5.55	23.6	-1.28	1.58	-2.58	-3.35	6.32	11.9	1.4	4.58	9.21	45	1.32	3.83	4.63
